Results filed as inconclusive are left out. Active and inactive are the calls of the source. Unless noted, calls follow the shape of the dose curve; as a rule, active = well fitted curve in the direction sought with a large enough effect in the repeat runs; inconclusive = weak or mixed curves; inactive = no such curve, though single readings can be large; an effect the other way counts as inactive or inconclusive.
Columns and labels:
[1] = qHTS assay to identify small molecule agonists of the vitamin D receptor (VDR) signaling pathway - cell viability counter screen (AID 743224); also: series mostly up to about 63 µM; nearly all actives have a fitted effect of over 50% in size
Procedure, shortened: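 VDR-bla cells, 4 h after plating, exposed to compounds for 16 h at 37C; viability then read in the same wells as CellTiter-Glo luminescence after 30 min at room temperature, following the bla FRET read.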

[2] = qHTS assay to identify small molecule antagonists of the vitamin D receptor (VDR) signaling pathway - cell viability counter screen (AID 743225); also: nearly all actives have a fitted effect of over 50% in size
Procedure, shortened: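 Same-well multiplex: following 16 h treatment of HEK 293T cells carrying a UAS-driven beta-lactamase reporter with compound and agonist (3 nM final), and a 2 h FRET substrate step, CellTiter-Glo was added and luminescence read after 30 min.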

[3] = qHTS assay to identify small molecule agonists of the NFkB signaling pathway (AID 1159509; active = well fitted curve in the direction sought with a large enough effect in the signal ratio in the repeat runs, not every such curve was filed as active; the % refers to the signal ratio; also: series mostly up to about 61 µM)
Procedure, shortened: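 ME-180 NFkB-bla, 2,000 cells/well, overnight plating; cpd pinned in DMSO, 5 h 37 C; B/G FRET substrate 1.5 h RT; ex 405, em 460/530 nm.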

[4] = qHTS assay to identify small molecule agonists of the NFkB signaling pathway - cell viability counter screen (AID 1159515; calls by dose curve; also: series mostly up to about 61 µM; nearly all actives have a fitted effect of over 55% in size)
Procedure, shortened: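 NFkB-bla ME-180 cells, 2,000/well, plated overnight at 37 C; compound added for 5 hr at 37 C. Viability read in the same wells as the bla reporter, by CellTiter-Glo luminescence after 30 min at room temperature.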

[5] = qHTS assay to identify small molecule agonists of the endoplasmic reticulum stress response signaling pathway (AID 1159516; active = well fitted activation curve with a large enough effect in the signal ratio in the repeat runs, not every such curve was filed as active; the % refers to the signal ratio)
Procedure, shortened: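 CellSensor ESRE-bla HeLa cells, 1,500 per well, plated overnight, then exposed to compounds for 5 hr at 37 C. Beta-lactamase reporter read with LiveBLAzer B/G FRET substrate after 2 hr at room temperature, 405 nm excitation, 460 and 530 nm emission.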

[6] = qHTS assay to identify small molecule agonists of the endoplasmic reticulum stress response signaling pathway - cell viability counter screen (AID 1159517; calls by dose curve;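 also: HeLa cells carrying an ER stress response element beta-lactamase reporter; series mostly up to about 61 µM; nearly all actives have a fitted effect of over 50% in size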)
Procedure, shortened: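 ESRE-bla HeLa cells, 1,500 per well, seeded overnight then treated with compounds for 5 hr at 37 C. After the beta-lactamase read, viability in the same wells is measured by CellTiter-Glo luminescence after 30 min at room temperature.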

[7] = qHTS assay to identify small molecule antagonists of the retinoid-related orphan receptor gamma (ROR-gamma) signaling pathway - cell viability counter screen (AID 1159520); also: nearly all actives have a fitted effect of over 50% in size
Procedure, shortened: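 Tet-on ROR gamma CHO cells were given compounds for 2 hr, then doxycycline hyclate at 1 uM final, and incubated 16 hr at 37 C. Viability was measured as ATP content by CellTiter-Glo luminescence.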

[8] = qHTS assay to identify small molecule agonists of the AP-1 signaling pathway - cell viability counter screen (AID 1159525; calls by dose curve; also: nearly all actives have a fitted effect of over 55% in size)
Procedure, shortened: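 AP-1-bla ME-180 cells in Opti-MEM with 0.5% dialyzed FBS, compound exposure 5 h at 37 C in 15-point titration. Viability read in the same wells as ATP content by CellTiter-Glo luminescence, normalised to tetra-n-octylammonium bromide and DMSO controls.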

[9] = qHTS assay to identify small molecule agonists of the AP-1 signaling pathway (AID 1159526; calls by dose curve)
[10] = molecular target: Retinoic acid receptor RXR-alpha (Homo sapiens) (UniProt P19793); experiment: qHTS assay to identify small molecule agonists of the RXR signaling pathway (AID 1159527; calls by dose curve; also: nearly all actives have a fitted effect of over 35% in size)
Procedure, shortened: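 Compounds in DMSO were added to RXR-alpha-UAS-bla HEK 293T cells kept in 2% charcoal-stripped serum, and incubated 16 hr at 37 C with 5% CO2. Reporter signal came from a 2 hr B/G FRET substrate step.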

[11] = qHTS assay to identify small molecule agonists of the RXR signaling pathway - cell viability counter screen (AID 1159529)
Procedure, shortened: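 Counter screen: CellTiter-Glo luminescence. Cells: RXR-alpha-UAS-bla HEK 293T. Medium: 2% charcoal-stripped FBS. Treatment: 16 h, 37 C. Reagent incubation: 30 min, RT.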

[12] = qHTS assay to identify small molecule antagonists of the retinoid acid receptor (RAR) signaling pathway - cell viability counter screen (AID 1159551); also: nearly all actives have a fitted effect of over 35% in size
Procedure, shortened: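 C3RL4 RARE-luciferase cells, 1,000/well, incubated overnight, then dosed with compound plus 1 uM retinol (final). After 6 hr at 37 C, viability read by CellTiter-Glo ATP luminescence following 30 min at room temperature.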

[13] = molecular target: Nuclear receptor ROR-gamma (Homo sapiens) (UniProt P51449); experiment: qHTS assay to identify small molecule antagonists of the retinoid-related orphan receptor gamma (ROR-gamma) signaling pathway (AID 1159521)
Procedure, shortened: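 Inducible-expression reporter assay: doxycycline (1 uM final) switched on RORγ in CHO cells bearing a ROR response element-luciferase construct, with test compounds present from 2 h beforehand. Decreased luminescence after 16 h defined antagonist activity.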

[14] = qHTS assay to identify small molecule agonists of the retinoic acid receptor (RAR) signaling pathway (AID 1159553)
Procedure, shortened: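 C3RL4 RARE-luciferase cells were seeded at 1,000/well and grown overnight at 37 C, then exposed to compounds for 6 hr at 37 C, 5% CO2. Luciferase reagent was added and luminescence was read after 30 min at room temperature.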

[15] = qHTS assay to identify small molecule antagonists of the retinoic acid receptor (RAR) signaling pathway (AID 1159552; also: nearly all actives have a fitted effect of over 50% in size)
Procedure, shortened: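 Antagonism of retinol-induced RARE reporter activity was measured in C3RL4 cells. Exposure to compounds and 1 uM final retinol lasted 6 hr at 37 C, with luminescence as endpoint.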

[16] = qHTS assay to identify small molecule antagonists of the estrogen related receptor (ERR) signaling pathway - cell viability counter screen (AID 1224818); also: series mostly up to about 46 µM
Procedure, shortened: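 ERR cells, 2,000 per well, compound added after 6 h and incubated 17.5 h at 37 C. Viability read by CellTiter-Fluor fluorescence after a further 30 min at 37 C.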

[17] = qHTS assay to identify small molecule antagonists of the estrogen related receptor signaling pathway with the pleiotropic PPARgamma coactivator (PGC) cell viability counter screen (AID 1224822; also: series mostly up to about 46 µM)
Procedure, shortened: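 PGC/ERR cells rested 6 h, then compound-treated 17.5 h at 37 C. CellTiter-Fluor added for 30 min at 37 C, viability measured by fluorescence intensity.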

Measured: Potency

Retinoic acid receptor RXR-alpha (Homo sapiens), sequence (P19793 whole entry, looked up): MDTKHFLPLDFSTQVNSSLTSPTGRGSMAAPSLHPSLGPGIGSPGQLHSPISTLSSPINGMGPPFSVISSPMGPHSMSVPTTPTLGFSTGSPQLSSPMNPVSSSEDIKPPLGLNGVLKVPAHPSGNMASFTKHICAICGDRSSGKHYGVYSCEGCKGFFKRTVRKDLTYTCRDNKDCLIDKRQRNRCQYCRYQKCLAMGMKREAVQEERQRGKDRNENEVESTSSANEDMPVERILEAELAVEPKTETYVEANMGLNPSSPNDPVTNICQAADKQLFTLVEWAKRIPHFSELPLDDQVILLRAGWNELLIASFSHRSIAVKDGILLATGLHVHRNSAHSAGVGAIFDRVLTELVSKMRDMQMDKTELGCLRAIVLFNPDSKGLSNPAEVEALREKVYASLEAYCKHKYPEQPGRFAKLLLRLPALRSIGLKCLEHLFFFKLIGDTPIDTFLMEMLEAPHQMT

O=C(O)COc1ccccc1
not listed: [13] | [14] | [15] | [16] | [17]
inactive: all other assays above

O=[N+]([O-])c1ccc(Cl)cc1
not listed: [11] | [14] | [15] | [16] | [17]
inactive: all other assays above

O=[N+]([O-])c1ccc(Cl)c(Cl)c1
not listed: [11] | [15] | [16] | [17]
inactive: all other assays above

CNC(=O)O/N=C/C(C)(C)S(C)=O (stereo unspecified)
not listed: [6] | [16] | [17]
inactive: all other assays above

CN(C)C(=O)C(c1ccccc1)c1ccccc1
not listed: [11] | [15] | [16] | [17]
inactive: all other assays above

Nc1cccc(Cl)c1
not listed: [11] | [14] | [15] | [16] | [17]
inactive: all other assays above

O=C(O)CCCc1ccc(N(CCCl)CCCl)cc1
not listed: [7] | [13] | [14] | [15] | [16] | [17]
inactive: all other assays above

CSc1nnc(C(C)(C)C)c(=O)n1N
not listed: [6] | [15] | [16] | [17]
inactive: all other assays above

C=CC(=O)OCCCCCC(C)C
not listed: [11] | [15] | [16] | [17]
inactive: all other assays above

Cl[C@H]1OCCO[C@@H]1Cl
not listed: [11] | [15] | [16] | [17]
inactive: all other assays above

Clc1cnc(Oc2ccc(Oc3ncc(Cl)cc3Cl)cc2)c(Cl)c1
not listed: [11] | [15]
inactive: all other assays above
